Broadly, the inhibition is the relative decrease from the control value, in per cent.

Structures are written as SMILES.

The target in experiment [1] is Leukocyte tyrosine kinase receptor (Homo sapiens) (UniProt P29376). Particulars: at 1 µM.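 Further: each value is the mean inhibition of LTK.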
Experiment [2] concerns the target Tyrosine-protein kinase Lyn (Homo sapiens) (UniProt P07948). Particulars: at 0.1 µM.
For experiment [3] the target is unchanged. The note with it: at 1 µM.
Experiment [4] has the same target. The note with it: at 0.1 µM. The source holds these as a separate data set.
Experiment [5] shares this target. Particulars: at 1 µM. The source holds these as a separate data set.
Experiment [6] has as its target T1, Tyrosine-protein kinase Mer (Homo sapiens) (UniProt Q12866).
T1 sequence (whole entry): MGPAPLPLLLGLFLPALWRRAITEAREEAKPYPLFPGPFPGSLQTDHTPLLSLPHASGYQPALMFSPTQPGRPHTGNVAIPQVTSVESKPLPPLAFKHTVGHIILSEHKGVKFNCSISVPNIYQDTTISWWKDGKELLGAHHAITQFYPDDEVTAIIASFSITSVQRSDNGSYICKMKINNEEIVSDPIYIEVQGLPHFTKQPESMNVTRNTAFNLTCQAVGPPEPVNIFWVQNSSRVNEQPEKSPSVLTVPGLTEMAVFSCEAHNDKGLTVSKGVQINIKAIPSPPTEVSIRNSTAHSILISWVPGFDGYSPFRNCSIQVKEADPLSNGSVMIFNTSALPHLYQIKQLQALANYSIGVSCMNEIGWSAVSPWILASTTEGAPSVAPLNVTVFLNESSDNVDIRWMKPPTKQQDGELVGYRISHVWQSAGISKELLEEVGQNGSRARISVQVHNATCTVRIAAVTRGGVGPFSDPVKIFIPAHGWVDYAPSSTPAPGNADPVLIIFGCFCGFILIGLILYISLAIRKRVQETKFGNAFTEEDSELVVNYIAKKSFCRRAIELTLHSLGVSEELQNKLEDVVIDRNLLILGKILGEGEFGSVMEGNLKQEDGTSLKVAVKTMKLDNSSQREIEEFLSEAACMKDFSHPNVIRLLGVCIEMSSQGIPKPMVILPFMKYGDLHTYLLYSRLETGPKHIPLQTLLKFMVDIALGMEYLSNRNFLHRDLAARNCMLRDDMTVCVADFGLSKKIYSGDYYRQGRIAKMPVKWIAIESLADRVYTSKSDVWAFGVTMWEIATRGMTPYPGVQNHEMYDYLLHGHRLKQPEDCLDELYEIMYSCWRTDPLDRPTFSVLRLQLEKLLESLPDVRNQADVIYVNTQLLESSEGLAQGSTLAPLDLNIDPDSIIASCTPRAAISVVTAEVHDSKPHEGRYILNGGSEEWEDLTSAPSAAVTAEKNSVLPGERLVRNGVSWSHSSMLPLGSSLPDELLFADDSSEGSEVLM
Particulars: at 0.1 µM.

Experiment [7] addresses T1, Tyrosine-protein kinase Mer (Homo sapiens). Particulars: at 1 µM.
Experiment [8] has as its target Hepatocyte growth factor receptor (Homo sapiens) (UniProt P08581). The note with it: at 0.1 µM.
For experiment [9] the target is unchanged. The note with it: at 1 µM.
In experiment [10] the target is T2, Muscle, skeletal receptor tyrosine-protein kinase (Homo sapiens) (UniProt O15146).
T2 sequence (whole entry): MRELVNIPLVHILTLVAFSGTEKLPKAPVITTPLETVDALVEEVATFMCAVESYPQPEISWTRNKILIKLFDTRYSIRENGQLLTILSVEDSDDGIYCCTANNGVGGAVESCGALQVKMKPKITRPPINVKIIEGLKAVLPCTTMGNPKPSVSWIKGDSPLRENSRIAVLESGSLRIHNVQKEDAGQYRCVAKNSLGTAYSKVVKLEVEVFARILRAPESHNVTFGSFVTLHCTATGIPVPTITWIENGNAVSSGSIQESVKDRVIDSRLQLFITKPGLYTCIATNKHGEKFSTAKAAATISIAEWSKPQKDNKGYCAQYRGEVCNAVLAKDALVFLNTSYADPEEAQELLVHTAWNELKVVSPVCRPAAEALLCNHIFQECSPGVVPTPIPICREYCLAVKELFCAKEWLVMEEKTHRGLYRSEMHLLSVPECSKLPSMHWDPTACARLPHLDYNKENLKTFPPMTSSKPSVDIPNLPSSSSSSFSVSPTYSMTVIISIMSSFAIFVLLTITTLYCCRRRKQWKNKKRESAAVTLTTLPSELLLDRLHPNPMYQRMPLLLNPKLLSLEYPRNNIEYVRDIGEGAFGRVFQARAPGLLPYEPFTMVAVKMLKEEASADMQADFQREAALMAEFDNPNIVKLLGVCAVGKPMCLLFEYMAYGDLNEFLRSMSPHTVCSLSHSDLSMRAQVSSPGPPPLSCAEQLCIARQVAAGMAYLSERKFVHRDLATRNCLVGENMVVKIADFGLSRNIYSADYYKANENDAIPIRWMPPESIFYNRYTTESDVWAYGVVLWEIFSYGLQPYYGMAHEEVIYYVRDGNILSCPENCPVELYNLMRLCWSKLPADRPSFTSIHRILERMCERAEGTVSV
The note with it: at 0.1 µM.

In experiment [11] the target is T2, Muscle, skeletal receptor tyrosine-protein kinase (Homo sapiens). Particulars: at 1 µM.
The target of experiment [12] is Platelet-derived growth factor receptor alpha (Homo sapiens) (UniProt P16234). The note with it: at 0.1 µM.
Chain of Platelet-derived growth factor receptor alpha (Homo sapiens) (P16234 whole entry): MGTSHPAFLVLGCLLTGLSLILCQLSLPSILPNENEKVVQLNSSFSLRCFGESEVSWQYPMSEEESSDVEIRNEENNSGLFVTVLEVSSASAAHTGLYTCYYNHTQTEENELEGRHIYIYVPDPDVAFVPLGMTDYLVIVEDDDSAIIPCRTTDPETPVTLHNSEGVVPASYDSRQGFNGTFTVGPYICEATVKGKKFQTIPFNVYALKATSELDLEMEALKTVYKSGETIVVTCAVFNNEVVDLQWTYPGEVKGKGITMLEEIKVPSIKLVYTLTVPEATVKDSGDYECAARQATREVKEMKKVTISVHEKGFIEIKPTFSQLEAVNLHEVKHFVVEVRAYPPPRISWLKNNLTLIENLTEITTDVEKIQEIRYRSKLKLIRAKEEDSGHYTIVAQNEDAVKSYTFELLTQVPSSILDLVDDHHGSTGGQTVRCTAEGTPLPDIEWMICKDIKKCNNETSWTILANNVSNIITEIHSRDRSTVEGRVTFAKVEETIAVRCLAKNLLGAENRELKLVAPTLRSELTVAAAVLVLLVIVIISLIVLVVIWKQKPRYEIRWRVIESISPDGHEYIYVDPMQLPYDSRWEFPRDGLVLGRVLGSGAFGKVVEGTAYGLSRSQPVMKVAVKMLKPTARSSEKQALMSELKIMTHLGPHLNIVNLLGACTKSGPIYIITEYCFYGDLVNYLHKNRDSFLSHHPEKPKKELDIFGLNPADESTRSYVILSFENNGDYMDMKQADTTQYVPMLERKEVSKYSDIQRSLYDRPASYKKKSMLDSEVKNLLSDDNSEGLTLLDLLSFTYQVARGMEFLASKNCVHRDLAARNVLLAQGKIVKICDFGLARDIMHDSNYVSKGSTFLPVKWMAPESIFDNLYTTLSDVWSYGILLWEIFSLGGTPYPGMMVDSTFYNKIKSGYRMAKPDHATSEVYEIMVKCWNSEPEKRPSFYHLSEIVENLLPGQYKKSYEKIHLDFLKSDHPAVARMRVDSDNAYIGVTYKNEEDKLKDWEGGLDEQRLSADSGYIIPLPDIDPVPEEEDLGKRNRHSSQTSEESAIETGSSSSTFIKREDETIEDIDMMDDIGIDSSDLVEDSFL
Experiment [13] has the same target. Particulars: at 1 µM.
Experiment [14] has as its system Platelet-derived growth factor receptor alpha (Homo sapiens), P16234 [D842V]. The note with it: at 0.1 µM.
For experiment [15] the test system is unchanged. The note with it: at 1 µM.
The subject of experiment [16] is Platelet-derived growth factor receptor alpha (Homo sapiens), P16234 [T674I]. Particulars: at 0.1 µM.
For experiment [17] the test system is unchanged. The note with it: at 1 µM.
In experiment [18] the test system is Platelet-derived growth factor receptor alpha (Homo sapiens), P16234 [V561D]. Particulars: at 0.1 µM.
Chain of Platelet-derived growth factor receptor alpha (Homo sapiens), P16234 [V561D] (P16234 whole entry V561D): as the sequence (P16234 whole entry) above, with V561D counted along it
Experiment [19] shares this test system. Particulars: at 1 µM.
Experiment [20] concerns the target Platelet-derived growth factor receptor beta (Homo sapiens) (UniProt P09619). The note with it: at 0.1 µM.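 Further: reported value is the mean percent inhibition of the kinase.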

Chain of Platelet-derived growth factor receptor alpha (Homo sapiens), P16234 [D842V] (P16234 whole entry D842V): as the sequence (P16234 whole entry) above, with D842V counted along it
Chain of Hepatocyte growth factor receptor (Homo sapiens) (P08581 whole entry): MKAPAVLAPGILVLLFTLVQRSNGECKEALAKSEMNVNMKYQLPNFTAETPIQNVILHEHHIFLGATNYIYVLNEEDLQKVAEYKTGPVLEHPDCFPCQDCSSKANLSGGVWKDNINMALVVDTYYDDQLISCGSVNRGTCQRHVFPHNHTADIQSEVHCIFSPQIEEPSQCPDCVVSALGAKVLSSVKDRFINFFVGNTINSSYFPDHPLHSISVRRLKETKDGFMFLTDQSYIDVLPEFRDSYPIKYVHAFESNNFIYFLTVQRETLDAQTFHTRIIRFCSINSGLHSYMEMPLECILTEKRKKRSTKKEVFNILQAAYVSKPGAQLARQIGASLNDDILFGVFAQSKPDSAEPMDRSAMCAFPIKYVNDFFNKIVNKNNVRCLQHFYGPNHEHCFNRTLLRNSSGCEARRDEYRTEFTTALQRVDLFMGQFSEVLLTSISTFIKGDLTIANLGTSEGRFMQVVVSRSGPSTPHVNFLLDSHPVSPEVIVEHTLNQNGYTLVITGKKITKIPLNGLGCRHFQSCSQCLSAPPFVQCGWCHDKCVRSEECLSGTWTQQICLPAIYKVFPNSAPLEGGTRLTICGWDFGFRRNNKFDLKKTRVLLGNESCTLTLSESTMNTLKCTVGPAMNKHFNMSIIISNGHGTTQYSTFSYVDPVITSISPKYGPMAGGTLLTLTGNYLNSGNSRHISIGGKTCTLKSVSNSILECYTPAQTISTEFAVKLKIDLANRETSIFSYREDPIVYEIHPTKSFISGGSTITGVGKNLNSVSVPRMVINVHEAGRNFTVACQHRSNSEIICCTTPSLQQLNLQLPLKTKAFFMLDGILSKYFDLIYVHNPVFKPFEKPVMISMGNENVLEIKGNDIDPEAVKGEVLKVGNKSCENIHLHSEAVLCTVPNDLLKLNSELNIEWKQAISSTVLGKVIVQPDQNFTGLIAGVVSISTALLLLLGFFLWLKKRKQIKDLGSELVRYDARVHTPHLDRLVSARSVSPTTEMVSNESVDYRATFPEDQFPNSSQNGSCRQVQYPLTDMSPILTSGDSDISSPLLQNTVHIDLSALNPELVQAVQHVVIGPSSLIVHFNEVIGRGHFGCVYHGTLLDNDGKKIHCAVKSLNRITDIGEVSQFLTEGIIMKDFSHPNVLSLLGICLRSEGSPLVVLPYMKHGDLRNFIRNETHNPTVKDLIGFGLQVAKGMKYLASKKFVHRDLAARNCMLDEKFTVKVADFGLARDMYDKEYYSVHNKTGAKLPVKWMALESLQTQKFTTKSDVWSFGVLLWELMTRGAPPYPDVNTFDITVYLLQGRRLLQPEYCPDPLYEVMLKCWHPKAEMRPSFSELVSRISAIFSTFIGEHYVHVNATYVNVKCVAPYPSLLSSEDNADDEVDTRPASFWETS

For `Cc1ccc(O)cc1Nc1ccnc2ccc(S(C)(=O)=O)cc12`, the inhibition was 10.2% in [1]; 93.2% in experiment [2]; 96.7% in experiment [3]; 91.9% in [4]; 96.2% in [5]; 3.15% in [6]. Besides, the inhibition is 4.83% in experiment [7]; 5.51% in [8]; -0.38% in experiment [9]; 2.4% in [10]; 5.56% in experiment [11]; 72.2% in experiment [12]. For the same compound, the inhibition was found to be 85% in [13]; 88.8% in experiment [14]; 97.1% in [15]; 7.4% in experiment [16]; 14.8% in experiment [17]; 84.7% in experiment [18]. Further, the inhibition in experiment [19] was determined as 95%; in [20] it was 63.8%.
Turning to `CCS(=O)(=O)c1ccc(OC)c(Nc2nccc(N(C)c3ccc4c(C)n[nH]c4c3)n2)c1`, the inhibition is 37.5% in experiment [1]; 45.7% in experiment [2]; 85% in experiment [3]; 37.7% in experiment [4]; 82.8% in [5]; -1.04% in experiment [6]. Moreover, the inhibition in experiment [7] is 1.84%; in experiment [8] it was 3.86%; in experiment [9] it was 5.71%; in [10], 2.51%; in [11], 1.07%; in [12], 22.9%. Further, the inhibition was found to be 67.5% in experiment [13]; 21.8% in experiment [14]; 74.3% in experiment [15]; 5.5% in experiment [16]; 12.5% in [17]; 20.5% in [18]. Moreover, the inhibition is 69.5% in experiment [19] and 20.9% in [20].
`FC(F)(F)c1ccc(-c2nn3ncccc3c2-c2ccnc(Nc3ccc4c(c3)OCCO4)n2)cc1`: the inhibition in [1] turned out to be 3.42%; in [2], 6.84%; in [3], 37.1%; in [4], 4.96%; in experiment [5], 30.8%; in experiment [6], 7.37%. In addition, the inhibition was determined as 8.55% in experiment [7]; 5.94% in experiment [8]; 12.1% in experiment [9]; 7.57% in [10]; 15% in experiment [11]; 9.5% in experiment [12]. The inhibition in experiment [13] came out at 19.5%; in experiment [14], 1.06%; in experiment [15] it was 5.73%; in experiment [17], 5.8%; in experiment [18] it was 6.7%; in experiment [19], 11.7%. The inhibition in experiment [20] came out at 9.78%.
As for `Cc1ccc2c(-c3ccnc(Nc4cccc(C(F)(F)F)c4)n3)c(-c3ccccc3)nn2n1`, the inhibition in [1] amounted to 2.99%; in experiment [2] it was 12.6%; in [3], 53%; in experiment [4] it was 8.81%; in [5], 47.8%; in [6] it was 4.49%. The inhibition in experiment [7] is 20%; in [8], 13.9%; in experiment [9], 10.4%; in experiment [10], 4.93%; in [11], 5.46%; in [12], 13.9%. Further, the inhibition in experiment [13] was found to be 61%; in [14] it was 10.5%; in experiment [15] it was 38.4%; in [16], 3.21%; in experiment [17] it was 9.14%; in experiment [18], 14.2%. Also, the figures for the inhibition in experiment [19] and in experiment [20] were 52% and 35.4%, respectively.
Turning to `N#Cc1cccc(Nc2nccc(-c3cnn4ncccc34)n2)c1`, the inhibition in experiment [1] was determined as 12.7%; in [2], 6.49%; in experiment [3], 31.5%; in experiment [4], 4.82%; in experiment [5], 22.2%; in experiment [6], 7.85%. Also, the inhibition in experiment [7] came out at 46%; in [8], 6.82%; in experiment [9] it was 17.3%; in experiment [10], 5.72%; in experiment [11], 24.6%; in experiment [12], 16.3%. For the same compound, the inhibition in experiment [13] was 52.5%; in experiment [14] it was 10.5%; in [15] it was 48.8%; in experiment [16], 15.7%; in [17] it was 60.5%; in [18] it was 23.3%. Further, the inhibition in [19] worked out at 59.9%; in experiment [20] it was 27.2%.
In the case of `CCS(=O)(=O)c1ccc(OC)c(Nc2ncc(-c3cccc(OC)c3)o2)c1`, the inhibition in [1] worked out at 3.16%; in experiment [2], 20.2%; in [3], 68.2%; in experiment [4], 15.9%; in [5], 63.6%; in experiment [6], 2.42%. The inhibition in experiment [7] is 7.73%; in [8] it was -0.79%; in experiment [9] it was 2.24%; in experiment [10], 4.87%; in [12], 23.5%; in experiment [13] it was 58.4%. The inhibition in [14] was 10.9%; in experiment [15] it was 55.3%; in experiment [16], 4.09%; in experiment [17] it was 10.2%; in experiment [18], 19.6%; in experiment [19], 68.7%. Further, in [20], the inhibition was determined as 43.7%.
On to `ON=C1CCc2cc(-c3nc(C4CCNCC4)[nH]c3-c3ccncc3)ccc21`, for which the inhibition in experiment [1] is 1.88%; in experiment [2], 0.17%; in experiment [3], 2.43%; in experiment [4], -0.33%; in experiment [5], 0.99%; in [6], -0.13%. Further, the inhibition was 2.76% in experiment [7]; 0.32% in experiment [8]; 4.34% in experiment [9]; -1.09% in experiment [10]; 1.9% in experiment [11]; 2.97% in experiment [12]. Moreover, the inhibition in experiment [13] stood at 10.5%; in [14] it was 2.44%; in experiment [15], 6.66%; in experiment [16], 1%; in [17], 0.52%; in [18], 1.54%. Also, the inhibition in experiment [19] was found to be 6.14%; in [20], 4.22%.
